Test results taken from PubChem BioAssay (NCI).
The panel holds about 79,000 compounds, 15% with a hit somewhere; the sample as a whole holds those more often. Values without a mark were called inactive. Calls of active or inactive are those of the source. Cut-off read from the data, not from the text of the source: active = growth inhibition above about 70%; inactive = the rest.

Legend:
[1] = NCI Yeast Anticancer Drug Screen. Data for the rad50 strain (AID 155);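 note: 0% = growth of vehicle-only cultures of the same strain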; conditions: S. cerevisiae rad50 strain growth inhibition, active compounds read high
Method in brief: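 Yeast carrying a defined DNA repair defect were exposed to test compounds, and growth was compared with vehicle-treated controls to give percent inhibition.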

[2] = NCI Yeast Anticancer Drug Screen. Data for the mec2-1 strain (AID 157); conditions: S. cerevisiae mec2-1 strain, active compounds read high
Method in brief: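 Mutant yeast (mec2-1) grown with compound; growth inhibition relative to vehicle control reported.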

[3] = NCI Yeast Anticancer Drug Screen. Data for the sgs1 mgt1 strain (AID 161);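 note: 0% = growth of cultures given vehicle only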; conditions: S. cerevisiae sgs1 mgt1 strain, active compounds read high
Method in brief: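 Percent growth inhibition was derived by comparing compound-exposed mutant yeast with vehicle-exposed cultures. The strain carries alterations in DNA damage repair.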

[4] = NCI Yeast Anticancer Drug Screen. Data for the cln2 rad14 strain (AID 165);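 note: 0% = growth equal to vehicle treated cultures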; conditions: S. cerevisiae cln2 rad14 strain, active compounds read high
Method in brief: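 Readout is yeast growth inhibition versus vehicle-treated controls, using a strain with cln2 and rad14 alterations exposed to compound.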

[5] = NCI Yeast Anticancer Drug Screen. Data for the bub3 strain (AID 167); conditions: S. cerevisiae bub3 mutant strain, active compounds read high
Method in brief: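 Compounds were applied to a genetically altered yeast strain carrying a cell-cycle control defect. Growth inhibition was scored against vehicle-treated controls.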

[6] = NCI Yeast Anticancer Drug Screen. Data for the mlh1 rad18 strain (AID 175); conditions: S. cerevisiae mlh1 rad18 strain growth inhibition, active compounds read high
Method in brief: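 Genetically defined yeast (DNA repair-deficient) exposed to compounds; growth inhibition determined relative to vehicle.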

[7] = at 5.0 µM (retest, dose inferred, filed as 0.5)
[8] = at 50.0 µM (retest, dose inferred, filed as 5.0)

Row | SMILES | growth inhibition [1, 7] | growth inhibition [1, 8] | growth inhibition ([1]; at 50.0 µM) | growth inhibition [2, 7] | growth inhibition [2, 8] | growth inhibition ([2]; at 50.0 µM) | growth inhibition [3, 7] | growth inhibition [3, 8] | growth inhibition ([3]; at 50.0 µM) | growth inhibition [4, 7] | growth inhibition [4, 8] | growth inhibition ([4]; at 50.0 µM) | growth inhibition [5, 7] | growth inhibition [5, 8] | growth inhibition ([5]; at 50.0 µM) | growth inhibition [6, 7] | growth inhibition [6, 8] | growth inhibition ([6]; at 50.0 µM)
1 | Nc1ncnc2c1c(-c1ccccc1)cn2-c1ccc(Br)cc1 | 23% | 38% | 43.1% | 16% | 43% | 21.7% | 47% | 80% (active) | 94% (active) | 13% | 44% | 28.1% | 3% | 37% | -1.8% | 14% | 58% | 58.9%
2 | CC1C[C@]2(C)C(=S)Nc3ccccc3[C@@H]2Nc2ccccc21 (some centres not stated) | -1% | 43% | 21.9% | 8% | 55% | 17.9% | 23% | 74% (active) | 48.8% | 26% | 60% | 19.8% | 24% | 82% (active) | 42.3% | 6% | 58% | 63.3%
3 | c1cc[c]([Ge]([O]c2cccc3cccnc23)([c]2ccccc2)[c]2ccccc2)cc1 | 10% | 10% | 73% (active) | 7% | 7% | 67% | -3% | -3% | 67.5% | 6% | 6% | 45.5% | 7% | 7% | 72.2% (active) | 10% | 10% | 74% (active)
4 | O=c1c2c3ccccc3[nH]c2c2cccc3c2n1CCC3 | 4% | 92% (active) | 88.7% (active) | 5% | 88% (active) | 90% (active) | 13% | 89% (active) | 88.2% (active) | -1% | 69% | 83.5% (active) | 11% | 96% (active) | 89.3% (active) | 13% | 94% (active) | 88.8% (active)
5 | CC(=O)N1C=C2CCC3c4ccccc4NC3C2CC1 (configuration not stated) | -2% | 15% | 33.2% | 1% | 4% | 4.05% | -4% | 13% | 34.5% | -51% | 0% | -29.1% | -11% | 47% | -4.6% | -7% | -2% | 19.1%
6 | Nc1ccc(CCCCCc2ccc(N)cc2)cc1 | -3% | 80% (active) | 98.6% (active) | -9% | 99% (active) | 99% (active) | 10% | 96% (active) | 98.9% (active) | 1% | 54% | 98% (active) | -6% | 83% (active) | 98.7% (active) | -1% | 98% (active) | 98.7% (active)
7 | CCN(CC)c1ccc(N=C2C=C(C(=O)Nc3cccc(Cl)c3)C(=O)c3ccccc32)c(C)c1 | -1% | -12% | -17.9% | 8% | 32% | -7% | -30% | -23% | -9.25% | -4% | -7% | 38.4% | 0% | -12% | -4.35% | -34% | -43% | -27.2%
8 | CC(=O)OC1CCC2(C)C(CCC3C4=CCC(C5COC(=O)C5)C4(C)CCC32)C1 (configuration not stated) | -1% | 79% (active) | 77.2% (active) | 17% | 94% (active) | 61.5% | -5% | 88% (active) | 84.7% (active) | -2% | 89% (active) | 63.1% | 4% | 91% (active) | 59.8% | 11% | 90% (active) | 78.1% (active)
9 | CCN(C(C)=O)c1cnc(/C=N/NC(N)=S)c2ccccc12 | 13% | 47% | 66.6% | 11% | 47% | 76.9% (active) | 18% | 71% (active) | 28.9% | -13% | 57% | 61.3% | 21% | 71% (active) | 60.4% | 11% | 57% | 31.5%
10 | CN1CCC(CCC(=O)OC(C)(C)C)(CN2c3ccccc3Sc3ccccc32)C1 (configuration not stated) | -4% | 98% (active) | 99.5% (active) | -14% | 96% (active) | 99.8% (active) | -12% | 96% (active) | 99.7% (active) | -12% | 97% (active) | 96.7% (active) | -2% | 78% (active) | 96.5% (active) | 19% | 99% (active) | 99.6% (active)
11 | O=C1C(=O)C(CCCO)(CCCO)CCCCCCCCC1(CCCO)CCCO | -9% | -3% | 31.4% | 5% | -11% | -35.1% | 5% | 8% | 0% | 6% | 19% | 63.8% | 13% | -7% | -6.5% | -8% | 0% | -5.95%
12 | O=C(Cc1ccccc1)OC(C(=O)c1ccccc1)c1ccccc1 (configuration not stated) | 4% | 94% (active) | -15.7% | 7% | 95% (active) | 10.3% | 3% | 93% (active) | -0.1% | 2% | 90% (active) | -12.3% | 20% | 92% (active) | 72.2% (active) | 4% | 92% (active) | -3.1%
13 | Cc1c(N2CCCC2)cc2c(c1NC(=O)c1ccccc1Cl)C(C)(C)CC2(C)C | 11% | 95% (active) | 82.8% (active) | -2% | 89% (active) | 59.5% | 20% | 85% (active) | 73.2% (active) | 0% | 91% (active) | 79.3% (active) | 10% | 80% (active) | 90.7% (active) | 22% | 91% (active) | 80.2% (active)
14 | CC[Si](CC)(CC)c1ccc(CCNCCS)s1 | -1% | 96% (active) | 97.4% (active) | 32% | 99% (active) | 98.7% (active) | 52% | 98% (active) | 98.2% (active) | 8% | 97% (active) | 98% (active) | 19% | 99% (active) | 98.4% (active) | 49% | 97% (active) | 98.3% (active)
15 | CCN(CC)CCNc1ccc(C)c2oc3ccc(O)cc3c(=O)c12 | 39% | 96% (active) | 99% (active) | 27% | 29% | 75.5% (active) | -1% | 29% | 81.5% (active) | 1% | 22% | 25.1% | -4% | 41% | 81.7% (active) | -1% | 43% | 95.8% (active)
16 | Nc1cc(F)c2c(c1F)C(=O)c1cc(F)ccc1-2 | 15% | 92% (active) | 93.3% (active) | 13% | 70% (active) | 27.3% | 2% | 84% (active) | 55.4% | 4% | 41% | 26.5% | 2% | 72% (active) | 17.8% | 5% | 78% (active) | 80.7% (active)
17 | ICCCCCCCCCC[n+]1ccc2ccccc2c1 | 32% | 98% (active) | 88.9% (active) | 89% (active) | 99% (active) | 89.8% (active) | 52% | 99% (active) | 89.3% (active) | 42% | 99% (active) | 85.4% (active) | 78% (active) | 99% (active) | 92.7% (active) | 28% | 96% (active) | 90.5% (active)
18 | Oc1c(C(O)(c2ccccc2)c2ccc3ccccc3c2O)ccc2ccccc12 | 17% | 81% (active) | 84.8% (active) | 3% | 81% (active) | 84.4% (active) | 13% | 76% (active) | 79.4% (active) | 9% | 96% (active) | 82.5% (active) | 21% | 95% (active) | 89.2% (active) | 9% | 85% (active) | 86.9% (active)
19 | CN(C)Cc1ccc2[nH]c3c(c2c1)CCCC3 | 4% | 96% (active) | 66.8% | 11% | 72% (active) | 36.6% | 2% | 90% (active) | 43.7% | 0% | 72% (active) | 21.2% | 1% | 85% (active) | 45% | 28% | 93% (active) | 65.1%
